Active and inactive are the calls of the source. The calls were made as follows: active = hit-call score of the fitted dose curve at least 0.9, where 1 is the maximum; inactive = score below 0.9.
How the values were obtained:
[1] = ATG_CRE_CIS: Attagene CIS-FACTORIAL HepG2 Assay for human cAMP Responsive Element (CRE) binding protein 3 (AID 2282926); settings: HepG2 CRE cis-reporter, Attagene multiplexed mRNA; actives raise or lower the signal
How it was run: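 Assay format: transient reporter transfection of HepG2, 24 h treatment, total RNA isolation with DNase I step. Reporter abundance read by fluorescence after PCR and capillary separation; DMSO-normalised gain or loss fitting.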

[2] = target: CCAAT/enhancer-binding protein beta (Homo sapiens) (UniProt P17676); experiment: ATG_C_EBP_CIS: Attagene CIS-FACTORIAL HepG2 Assay for human CCAAT/Enhancer Binding Protein (C/EBP) beta (AID 2282927); settings: HepG2 Attagene cis-factorial transcription factor reporter; actives raise or lower the signal
How it was run: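 Transiently transfected HepG2 (MRTU library, endogenous TF-driven promoters); 24 h dosing; total RNA → oligo(dT) RT → PCR → 6-FAM primer extension → HpaI digest → CE; fit bidirectionally vs DMSO.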

[3] = ATG_CMV_CIS: Attagene CIS-FACTORIAL HepG2 Assay for human CMV (Internal Marker) (AID 2282928); settings: HepG2 CMV promoter reporter, transcription factor profiling; actives raise or lower the signal;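 also: endpoint acts as a background internal control marker rather than a target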
How it was run: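 Readout: fluorescent reporter cDNA fragments separated by capillary electrophoresis after RT-PCR and HpaI cut. Cells: HepG2 carrying transfected cis-promoter reporter constructs, dosed 24 h. Endpoint serves as background internal-marker control, fit bidirectionally versus DMSO.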

[4] = ATG_DR4_LXR_CIS: Attagene CIS-FACTORIAL HepG2 Assay for human Liver X Receptor (LXR), DR4 submotif (AID 2282929); settings: HepG2 Attagene DR4 cis-reporter, mRNA transcription; actives raise or lower the signal
How it was run: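 DR4 cis-reporter in HepG2, 24 h exposure. Detection: RT-PCR, 6-FAM labelling, CE fragment analysis. Endpoint fitted bidirectionally, DMSO = baseline.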

[5] = target: Aryl hydrocarbon receptor (Homo sapiens) (UniProt P35869); experiment: ATG_Ahr_CIS: Attagene CIS-FACTORIAL HepG2 Assay for human Aryl Hydrocarbon Receptor (Ahr) (AID 2282930); settings: HepG2 AhR cis-factorial reporter transcription; actives raise or lower the signal
How it was run: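 Read-out: reporter mRNA quantified by RT-PCR with fluorescent primer extension and capillary electrophoresis. Human HepG2 liver cells carried transfected cis-promoter reporter units and were exposed to chemical for 24 h; gain or loss fitted relative to DMSO.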

[6] = ATG_AP_1_CIS: Attagene CIS-FACTORIAL HepG2 Assay for human Activator Protein 1 (AP-1) (AID 2282931); settings: HepG2 Attagene cis-factorial AP-1 reporter mRNA; actives raise or lower the signal
How it was run: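 Cis-regulated reporter units transiently expressed in HepG2 report endogenous transcription-factor activity. Signal: reporter mRNA at 24 h, via RT-PCR and fluorescent capillary electrophoresis. Endpoint derived by bidirectional fitting, DMSO as negative control.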

[7] = ATG_BRE_CIS: Attagene CIS-FACTORIAL HepG2 Assay for human Bone Morphogenetic Protein (BMP) Response Element (BRE) (AID 2282933); settings: HepG2 BMP response element reporter, Attagene transcription factor profiling; actives raise or lower the signal
How it was run: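 Read-out: reporter mRNA induction quantified by RT-PCR and capillary electrophoresis after 24 h chemical exposure of transfected HepG2 cells. Endogenous factor activity on the BMP response element; gain or loss fitted against DMSO baseline.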

[8] = target: Retinoic acid receptor alpha (Homo sapiens) (UniProt P10276); experiment: ATG_DR5_RAR_CIS: Attagene CIS-FACTORIAL HepG2 Assay for human Retinoic Acid Receptor Alpha (RARE), DR5 submotif (AID 2282934); settings: HepG2 Attagene cis-factorial RARE DR5 reporter, mRNA; actives raise or lower the signal
How it was run: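 Read-out: DR5-driven reporter transcript measured by RT-PCR, 6-FAM primer extension, HpaI digest and capillary electrophoresis. Human HepG2 liver cells carry transiently transfected cis-element reporter constructs; dosing lasts 24 h. Gain or loss of signal fitted against DMSO baseline.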

[9] = target: Transcription factor E2F1 (Homo sapiens) (UniProt Q01094); experiment: ATG_E2F_CIS: Attagene CIS-FACTORIAL HepG2 Assay for human E2F Transcription Factor 1 (AID 2282935); settings: HepG2 Attagene cis-reporter, E2F reporter RNA transcripts; actives raise or lower the signal
How it was run: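 Transient MRTU transfection of HepG2; 24 h compound exposure; RNA → oligo(dT) RT → PCR → FAM label → HpaI cut → CE fluorescence. Gain/loss of signal fit against DMSO.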

[10] = ATG_E_Box_CIS: Attagene CIS-FACTORIAL HepG2 Assay for human Enhancer Box (E-box) (AID 2282936); settings: HepG2 E-box cis-reporter transcription, actives raise or lower the signal
How it was run: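 Transiently transfected HepG2, endogenous TF-driven reporters, 24 h dosing. Readout: RT-PCR plus capillary electrophoresis of fluorescent reporter fragments. Gain or loss of signal fitted bidirectionally against DMSO baseline.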

[11] = ATG_EGR_CIS: Attagene CIS-FACTORIAL HepG2 Assay for human Early Growth Response 1 (EGR1) (AID 2282938); settings: HepG2 Attagene CIS-FACTORIAL EGR reporter mRNA; actives raise or lower the signal
How it was run: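 Endpoint derived by bidirectional fitting versus DMSO vehicle. Method: cis-promoter reporter units transfected into HepG2, 24 h dosing, RNA isolation, RT-PCR with 6-FAM primer extension and HpaI digestion, then capillary electrophoresis fluorescence detection.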

[12] = ATG_M_19_CIS: Attagene CIS-FACTORIAL HepG2 Assay for M19 Transcription Factor (Internal Marker) (AID 2282939); settings: HepG2 Attagene CIS-FACTORIAL M19 internal marker reporter; actives raise or lower the signal
How it was run: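 Readout: fluorescent reporter-transcript fragments by capillary electrophoresis after RT-PCR. Human HepG2 liver cells carried transfected MRTU constructs reporting endogenous transcription-factor activity; exposure 24 h. Gain or loss of signal fitted relative to DMSO.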

[13] = ATG_ERE_CIS: Attagene CIS-FACTORIAL HepG2 Assay for Estrogen Response Element (ERE) (AID 2282940); settings: HepG2 ERE cis-reporter, Attagene RNA transcript; actives raise or lower the signal
How it was run: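 Readout: reporter mRNA induction by RT-PCR, FAM-labelled primer extension, HpaI digestion and capillary electrophoresis, 24 h after dosing transfected HepG2 cells. Endogenous transcription factors act on cis-element-regulated reporters. Gain or loss fitted against DMSO.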

[14] = target: Hepatocyte nuclear factor 3-beta (Homo sapiens) (UniProt Q9Y261); experiment: ATG_FoxA2_CIS: Attagene CIS-FACTORIAL HepG2 Assay for human Forkhead box A2 (FOXA2) (AID 2282942); settings: HepG2 cis-reporter transcription factor activity, 24 h; actives raise or lower the signal
How it was run: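 Measured: reporter mRNA induction or loss in HepG2 transiently carrying multiple cis-regulated reporter units, 24 h after dosing. Quantified by RT-PCR plus capillary electrophoresis, normalised to DMSO.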

[15] = ATG_FoxO_CIS: Attagene CIS-FACTORIAL HepG2 Assay for human Forkhead box O (FoxO) (AID 2282943); settings: HepG2 Attagene cis-reporter, FoxO element, mRNA; actives raise or lower the signal
How it was run: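 Read-out: fluorescence of 6-FAM-labelled reporter cDNA fragments resolved by capillary electrophoresis. Transiently transfected HepG2 cells were dosed for 24 h; activity fitted in both directions relative to DMSO controls.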

[16] = ATG_GATA_CIS: Attagene CIS-FACTORIAL HepG2 Assay for human GATA Binding Protein (AID 2282944); settings: HepG2 GATA cis-element reporter, Attagene multiplex mRNA; actives raise or lower the signal
How it was run: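 Read-out: fluorescent reporter mRNA fragments resolved by capillary electrophoresis after RT-PCR. Human liver HepG2 cells carried transiently transfected cis-regulated reporter constructs; chemicals incubated 24 h; gain or loss of signal fitted relative to DMSO.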

[17] = ATG_GLI_CIS: Attagene CIS-FACTORIAL HepG2 Assay for human Zinc Finger Protein GLI1 (AID 2282945); settings: HepG2, Attagene cis-factorial reporter mRNA, GLI element; actives raise or lower the signal
How it was run: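 Transiently transfected HepG2 cells report endogenous transcription factor activity via cis-element-driven reporter units. After 24 h compound exposure, reporter mRNA was measured by RT-PCR with capillary electrophoresis; bidirectional fitting against DMSO baseline.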

[18] = ATG_AP_2_CIS: Attagene CIS-FACTORIAL HepG2 Assay for human Activator Protein 2 (AP-2) (AID 2282932); settings: HepG2 AP-2 cis-reporter, Attagene transcription factor profiling; actives raise or lower the signal
How it was run: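 Read-out: fluorescent reporter mRNA via RT-PCR and capillary electrophoresis, 24 h post-dose in transiently transfected HepG2. Endogenous factors drive cis-promoter reporters; gain or loss of signal fitted bidirectionally against DMSO.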

[19] = ATG_M_61_CIS: Attagene CIS-FACTORIAL HepG2 Assay for M61 Transcription Factor (Internal Marker) (AID 2282937); settings: HepG2 Attagene CIS-FACTORIAL M61 internal marker reporter; actives raise or lower the signal
How it was run: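 Background-control endpoint: HepG2 cells with cis-regulated reporter constructs, 24 h exposure, reporter mRNA detected via fluorescent primer extension and capillary electrophoresis; values from bidirectional fitting with DMSO baseline.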

[20] = ATG_Ets_CIS: Attagene CIS-FACTORIAL HepG2 Assay for human Erythroblast Transformation Specific (ETS) (AID 2282941); settings: HepG2 ETS cis-reporter transcription, actives raise or lower the signal
How it was run: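 RT-PCR/capillary electrophoresis fluorescence read-out of reporter mRNA; HepG2 transient multi-reporter transfection; 24 h compound exposure; gain or loss of signal fitted bidirectionally relative to DMSO.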

Measured: AC50

CCAAT/enhancer-binding protein beta (Homo sapiens), sequence (P17676 whole entry, looked up): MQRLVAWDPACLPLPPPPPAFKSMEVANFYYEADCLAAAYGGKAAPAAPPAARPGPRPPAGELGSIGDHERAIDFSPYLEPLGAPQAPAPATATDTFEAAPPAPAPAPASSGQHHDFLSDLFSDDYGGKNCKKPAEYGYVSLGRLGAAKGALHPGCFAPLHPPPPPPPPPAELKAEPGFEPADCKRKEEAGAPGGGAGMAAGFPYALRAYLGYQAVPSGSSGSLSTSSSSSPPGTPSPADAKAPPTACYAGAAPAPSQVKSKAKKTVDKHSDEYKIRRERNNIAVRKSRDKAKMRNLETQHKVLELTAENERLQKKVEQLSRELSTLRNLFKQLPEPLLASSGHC
Hepatocyte nuclear factor 3-beta (Homo sapiens), sequence (Q9Y261 whole entry, looked up): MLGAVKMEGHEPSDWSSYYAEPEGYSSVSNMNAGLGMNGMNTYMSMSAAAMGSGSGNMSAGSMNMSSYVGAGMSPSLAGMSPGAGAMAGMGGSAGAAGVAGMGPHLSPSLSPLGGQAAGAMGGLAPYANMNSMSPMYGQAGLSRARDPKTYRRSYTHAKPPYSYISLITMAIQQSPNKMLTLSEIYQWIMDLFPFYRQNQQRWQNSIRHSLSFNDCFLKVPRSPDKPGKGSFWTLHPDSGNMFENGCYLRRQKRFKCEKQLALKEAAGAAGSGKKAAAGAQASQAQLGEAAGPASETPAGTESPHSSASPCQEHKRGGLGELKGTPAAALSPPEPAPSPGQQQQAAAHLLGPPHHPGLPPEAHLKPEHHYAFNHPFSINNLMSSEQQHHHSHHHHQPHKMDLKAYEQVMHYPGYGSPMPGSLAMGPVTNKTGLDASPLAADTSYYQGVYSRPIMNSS
Transcription factor E2F1 (Homo sapiens), sequence (Q01094 whole entry, looked up): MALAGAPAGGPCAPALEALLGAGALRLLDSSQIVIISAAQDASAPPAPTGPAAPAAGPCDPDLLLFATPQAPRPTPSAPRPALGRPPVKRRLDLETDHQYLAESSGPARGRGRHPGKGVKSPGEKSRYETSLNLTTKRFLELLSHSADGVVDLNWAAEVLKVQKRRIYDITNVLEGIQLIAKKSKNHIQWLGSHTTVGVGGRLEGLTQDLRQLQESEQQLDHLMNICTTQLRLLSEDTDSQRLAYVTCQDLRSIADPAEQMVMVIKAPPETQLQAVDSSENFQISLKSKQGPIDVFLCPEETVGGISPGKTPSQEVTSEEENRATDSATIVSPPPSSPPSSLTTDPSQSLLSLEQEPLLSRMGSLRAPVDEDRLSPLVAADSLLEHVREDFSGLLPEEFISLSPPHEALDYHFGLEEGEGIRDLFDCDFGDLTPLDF
Aryl hydrocarbon receptor (Homo sapiens), sequence (P35869 whole entry, looked up): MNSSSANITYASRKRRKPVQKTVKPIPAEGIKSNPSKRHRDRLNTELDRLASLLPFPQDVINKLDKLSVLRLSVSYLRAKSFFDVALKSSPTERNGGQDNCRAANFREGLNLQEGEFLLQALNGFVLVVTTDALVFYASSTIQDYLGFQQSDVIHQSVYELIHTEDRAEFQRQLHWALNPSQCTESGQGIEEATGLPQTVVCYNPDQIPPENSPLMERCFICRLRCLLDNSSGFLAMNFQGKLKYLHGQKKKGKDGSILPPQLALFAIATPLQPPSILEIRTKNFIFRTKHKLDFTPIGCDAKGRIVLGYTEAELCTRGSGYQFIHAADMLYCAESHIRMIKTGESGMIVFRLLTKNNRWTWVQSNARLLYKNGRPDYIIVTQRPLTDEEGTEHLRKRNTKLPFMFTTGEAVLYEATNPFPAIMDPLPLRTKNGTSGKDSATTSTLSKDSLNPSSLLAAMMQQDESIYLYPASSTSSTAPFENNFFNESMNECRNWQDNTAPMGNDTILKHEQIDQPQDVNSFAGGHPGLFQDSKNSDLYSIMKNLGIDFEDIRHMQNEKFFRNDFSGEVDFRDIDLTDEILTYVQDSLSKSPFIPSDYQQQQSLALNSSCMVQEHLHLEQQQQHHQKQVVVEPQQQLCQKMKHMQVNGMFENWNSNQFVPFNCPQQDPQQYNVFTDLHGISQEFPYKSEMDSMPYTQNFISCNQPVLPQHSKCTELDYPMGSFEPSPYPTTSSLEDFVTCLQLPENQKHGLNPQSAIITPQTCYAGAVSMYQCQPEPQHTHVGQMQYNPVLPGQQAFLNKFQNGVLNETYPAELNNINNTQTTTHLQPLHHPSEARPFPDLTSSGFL
Retinoic acid receptor alpha (Homo sapiens), sequence (P10276 whole entry, looked up): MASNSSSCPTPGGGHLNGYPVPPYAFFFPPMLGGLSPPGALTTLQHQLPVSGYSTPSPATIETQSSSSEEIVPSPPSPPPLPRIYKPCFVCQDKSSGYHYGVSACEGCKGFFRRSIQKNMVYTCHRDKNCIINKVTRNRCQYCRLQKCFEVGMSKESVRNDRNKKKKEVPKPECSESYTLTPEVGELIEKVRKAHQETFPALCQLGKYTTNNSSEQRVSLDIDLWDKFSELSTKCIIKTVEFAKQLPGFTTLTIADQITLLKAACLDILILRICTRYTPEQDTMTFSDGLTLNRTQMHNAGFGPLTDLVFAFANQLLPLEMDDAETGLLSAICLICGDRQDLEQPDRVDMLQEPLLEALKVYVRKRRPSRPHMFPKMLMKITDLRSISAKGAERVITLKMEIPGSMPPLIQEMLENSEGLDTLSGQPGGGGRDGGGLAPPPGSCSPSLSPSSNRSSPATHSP

CC(=O)c1ccc[nH]1
not listed: [18] | [19] | [20]
inactive: all other assays above

C[Si](C)(C)O[Si](O)(O)O
not listed: [6] | [10]
inactive: all other assays above

Cc1cc(C)c(C)cc1C
not listed: [6] | [18] | [19]
inactive: all other assays above

Cc1ccc2c(c1)C(=O)c1ccccc1C2=O
active: [3] 21.5 µM | [5] 9.39 µM | [13] 12.2 µM
not listed: [6] | [16]
inactive: all other assays above

C=C(C)CCO
not listed: [8] | [18] | [20]
inactive: all other assays above

CCCCCCCCCCOC(C)=O
active: [13] 8.88 µM
not listed: [6]
inactive: all other assays above

CC(=O)[C@H]1[C@H](C#N)C[C@H]2[C@@H]3CC=C4C[C@@H](O)CC[C@]4(C)[C@H]3CC[C@@]21C
not listed: [6] | [10]
inactive: all other assays above

CC(=O)Nc1nnc(S(N)(=O)=O)s1
not listed: [5] | [16]
inactive: all other assays above

From PubChem BioAssay (EPA / NIEHS)
